Compound activity: PubChem, National Center for Advancing Translational Sciences (NCATS)
This excerpt belongs to a sample that is enriched for hits.
KDM5B inhibitor: blocks human KDM5B histone demethylase activity. Q9UGL1. KDM5B demethylase, FDH-coupled NADH fluorescence (FDH is formaldehyde dehydrogenase). Potency, µM (series often up to 57.7 µM), hits mostly inhibitors. 2.6% of 220,000 active. AID 1347165; active = well fitted inhibition curve with a large enough effect; also: 0% is about no effect; nearly all actives have a fitted effect of over 70% in size
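Compound dilutions met 200 nM (final) KDM5BΔAP for 10 min at room temperature before substrate addition. The substrate mix held 12.5 µM H3K4me3 with cofactors 25 µM α-ketoglutarate and 50 µM Fe²⁺. NADH signal gain over 30 min defined activity.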
Numbers without * were called inactive. Potency is read from the fitted curve at half-maximal effect.

O=C(c1ccccc1)N1CCc2sc(C(=O)N3CCN(c4ccccc4)CC3)cc2C1 was read as KDM5B inhibitor inactive.
O=S(=O)(c1ccccc1)c1nnn2c1nc(N1CCOCC1)c1ccccc12 was read as KDM5B inhibitor inactive.
Screening COC1C(=O)N(c2cccc(F)c2)C12CCN(C(=O)c1cn(C)cn1)CC2 (stereo not given) returned KDM5B inhibitor inactive.
`Cc1ccc(-c2cc3c(=O)n(CCNC(=O)c4cccc(Cl)c4)ccn3n2)cc1C` gave KDM5B inhibitor inactive.
O=C(CCc1ncc(-c2c(F)cccc2F)o1)N1CCCN(Cc2ccccc2)CC1 was read as KDM5B inhibitor inactive.
Cc1ccc(Cl)cc1N1CCN(C(=O)c2ccc3c(c2)N(Cc2ccccc2)CCS3)CC1 was read as KDM5B inhibitor inactive.
COc1ccc(N2CCN(C(=O)Cn3nc(C)c4sc(C(C)C)nc4c3=O)CC2)cc1 was read as KDM5B inhibitor inactive.
Screening Cc1cccn2cc(C(=O)N3CCC4(CCCN(CC5CCC5)C4=O)C3)nc12 (stereo not given) returned KDM5B inhibitor inactive.
Screening COCCOc1ccnc(-c2noc([C@@H]3CCCN3Cc3cccnc3)n2)c1 returned KDM5B inhibitor inactive.
For CC(C)c1ccc(NC(=O)c2ccc(F)c(S(=O)(=O)N3CCN(c4ccccc4F)CC3)c2)cc1 the results were KDM5B inhibitor inactive.
Cc1ccc(CNC(=O)c2cccc(N3CCCS3(=O)=O)c2)cc1 was read as KDM5B inhibitor inactive.
`CCOC(=O)C1=C(CN(CC)Cc2ccccc2)NC(=O)NC1c1ccc(OC)cc1` (stereo not given) gave KDM5B inhibitor inactive.
`CCNC(=O)NCC1Cn2cccc2CN1C` (stereo not given) gave KDM5B inhibitor 22µM*.
For COc1cccc(Nc2ncc3c(n2)C(C)(C(=O)NCc2cccnc2)CC3)c1 (stereo not given) the results were KDM5B inhibitor inactive.
CC(C)Oc1cccc(-c2n[nH]c3c2CC(=O)N(c2ccccc2)C3)c1 was read as KDM5B inhibitor inactive.
`O=C(NC1CCCN(c2cc(-c3ccc(Cl)cc3)[nH]n2)C1)c1ccc(Br)o1` (stereo not given) gave KDM5B inhibitor inactive.
Screening N#Cc1cccc(C(=O)NCC(=O)N2CCCCCCNC(=O)CC2c2ccccc2)c1 (stereo not given) returned KDM5B inhibitor inactive.
Screening COc1ccc(NC(=O)O/N=C/c2ccc(Br)cc2)cc1 returned KDM5B inhibitor inactive.
Cc1ccc(CNC(=O)c2cnn(C)c2-n2cccc2)s1 was read as KDM5B inhibitor inactive.
Screening Cc1nn(C)cc1CN(C)Cc1cn(C)nc1-c1ccc(C2CCCCC2)cc1 returned KDM5B inhibitor inactive.
For O=C1CC2(CCN(C(=O)c3cnn4ccccc34)CC2)CN1Cc1ccccc1 the results were KDM5B inhibitor 20µM*.
For C[C@@H]1CN(C(=O)Cn2ncc(N3CCc4ccccc4C3)cc2=O)C[C@H](C)O1 the results were KDM5B inhibitor inactive.
`O=C(NCc1nnc2n1C(C(=O)O)CC2)c1ccc(F)cc1` (stereo not given) gave KDM5B inhibitor 45µM*.
CCCCNc1ccc(-c2nc(-c3ccccn3)no2)cc1[N+](=O)[O-] was read as KDM5B inhibitor inactive.
Screening Cc1nc(-c2ccccc2OC2CN(C(=O)c3cccc4[nH]ccc34)C2)no1 returned KDM5B inhibitor 28µM*.
`Cc1oc2ccn(Cc3ccccc3F)c(=O)c2c1C(=O)NC(C)c1ccccc1` (stereo not given) gave KDM5B inhibitor inactive.
For COc1ccc(CNC(=O)c2noc(-c3ccc(C)cc3)n2)cc1 the results were KDM5B inhibitor inactive.
COCCN1CCCCCC(O)c2cc(C(=O)N3CCN(c4ccccc4OC)CC3)ccc21 (stereo not given) was read as KDM5B inhibitor inactive.
`COc1ccc(NC(=O)O[C@@H]2CO[C@H]3[C@@H]2OC[C@@H]3Nc2nccc(-c3cccs3)n2)cc1` gave KDM5B inhibitor inactive.
`CCc1ccc2oc(C(=O)N(Cc3ccc(F)cc3)C3CCS(=O)(=O)C3)cc(=O)c2c1` (stereo not given) gave KDM5B inhibitor inactive.
CS(=O)(=O)N1CCCC1c1noc(CCC(=O)NC2CCCCCC2)n1 (stereo not given) was read as KDM5B inhibitor inactive.
`Cn1cccc1CN1CCC(N2CCOC2=O)CC1` gave KDM5B inhibitor 89µM*.
Screening O=C(Cc1ccccn1)N1CCC(c2nn(-c3ccc(Cl)cc3)c(=O)[nH]2)CC1 returned KDM5B inhibitor inactive.
COc1nccnc1NC1CCN(C(=O)c2ccccc2C)CC1 was read as KDM5B inhibitor 28µM*.
`O=C(C1CC1)N1CCCN(S(=O)(=O)c2ccc3c(c2)OCCO3)c2ccccc21` gave KDM5B inhibitor inactive.
CCCN1CCCC2(CCN(c3cc(C)c4cccc(OC)c4n3)C2)C1=O (stereo not given) was read as KDM5B inhibitor 28µM*.
Screening CNC(=O)c1cccc(-c2cnc(Nc3ccc(F)c(Cl)c3)c3c2CCO3)c1 returned KDM5B inhibitor 35µM*.
Screening Nc1ncc(S(=O)(=O)Nc2ccc(F)cc2F)cn1 returned KDM5B inhibitor inactive.
For COc1ccccc1CNC(=O)CCC1N=C2c3ccccc3N=C(SCC(=O)NCCc3ccc(OC)c(OC)c3)N2C1=O (stereo not given) the results were KDM5B inhibitor inactive.
O=C(CC1C=CCC1)Nc1ccccc1Sc1ccccc1 (stereo not given) was read as KDM5B inhibitor inactive.
`CCN(CC)S(=O)(=O)c1ccc2c(c1)nc(CN(C)C(=O)c1cccc(Cl)c1)n2C` gave KDM5B inhibitor inactive.
For O=C(Nc1ccc(Cl)cc1F)C1CCCN1S(=O)(=O)c1ccc(Br)cc1 (stereo not given) the results were KDM5B inhibitor inactive.
`CCc1[nH]c(C(=O)OC(C)C(=O)NC2CC2)c(C)c1C(=O)OC` (stereo not given) gave KDM5B inhibitor inactive.
COCCn1c(=O)c2c(nc(-n3nc(C)cc3C)n2Cc2ccccc2F)n(C)c1=O was read as KDM5B inhibitor inactive.
CCNC(=O)N1CCC(Oc2ncccc2C(=O)N(C)C)C1 (stereo not given) was read as KDM5B inhibitor inactive.
Screening O=C(N[C@H]1C[C@H]2C(=O)Nc3ccc(-c4ccsc4)cc3C(=O)N2C1)c1ccccc1 returned KDM5B inhibitor inactive.
For CCOc1ccccc1C(=O)Nc1c(NC2CCCCC2)c2ccccc2oc1=O the results were KDM5B inhibitor inactive.
Cc1ccc(CNC(=O)c2ccc(-c3ccc(N4CCCCC4)nc3)cc2)o1 was read as KDM5B inhibitor 20µM*.
Screening CCc1ccc(N(C2C=CS(=O)(=O)C2)S(=O)(=O)c2ccc(C)cc2)cc1 (stereo not given) returned KDM5B inhibitor inactive.
Screening Cc1cccc(C(=O)NC2CCN(c3cc(-c4ccccc4)[nH]n3)CC2)c1 returned KDM5B inhibitor inactive.
For Cc1nc(C)c(C(=O)NCc2cccs2)s1 the results were KDM5B inhibitor inactive.
For CCO[C@H]1CN(C(=O)CN(c2cccc(C)c2)S(C)(=O)=O)C[C@@H]1O the results were KDM5B inhibitor inactive.
Screening Cc1cc2c(-c3cccc(OC(C)C)c3)nc(-c3c(C)noc3C)cc2[nH]1 returned KDM5B inhibitor 16µM*.
Cc1ccc(C(C)C)c(OCc2n[nH]c(=S)n2Cc2ccc(Cl)cc2)c1 was read as KDM5B inhibitor inactive.
CN(C)C(=O)c1cccc(C(F)(F)F)c1 was read as KDM5B inhibitor inactive.
`Cc1cccc2sc(NS(=O)(=O)c3ccccc3)nc12` gave KDM5B inhibitor inactive.
